Screening data deposited in PubChem by National Center for Advancing Translational Sciences (NCATS).
FLuc inh – inhibitors of firefly (Photinus pyralis) luciferase; purified P. pyralis luciferase, luminescence, biochemical; AID 1347043; Potency, µM (top dose mostly 115 µM), most hits filed as inhibitors; 76,000 tested, 2.5% active; P08659; note: nearly all actives have a fitted effect of over 65% in size
Target sequence (P08659 whole entry, looked up): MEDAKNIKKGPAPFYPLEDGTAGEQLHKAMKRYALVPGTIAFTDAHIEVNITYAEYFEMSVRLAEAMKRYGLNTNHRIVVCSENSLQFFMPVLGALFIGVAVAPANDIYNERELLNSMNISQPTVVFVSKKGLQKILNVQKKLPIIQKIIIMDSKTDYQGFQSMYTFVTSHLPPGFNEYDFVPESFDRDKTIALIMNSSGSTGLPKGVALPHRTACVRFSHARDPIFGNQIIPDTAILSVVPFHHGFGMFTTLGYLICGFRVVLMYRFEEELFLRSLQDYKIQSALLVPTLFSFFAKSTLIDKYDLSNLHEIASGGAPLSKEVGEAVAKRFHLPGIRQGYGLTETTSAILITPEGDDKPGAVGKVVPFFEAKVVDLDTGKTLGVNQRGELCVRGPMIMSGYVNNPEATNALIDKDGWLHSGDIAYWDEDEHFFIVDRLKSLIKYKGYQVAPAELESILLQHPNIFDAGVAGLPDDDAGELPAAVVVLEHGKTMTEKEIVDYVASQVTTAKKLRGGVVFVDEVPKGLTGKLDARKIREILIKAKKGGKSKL
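Luminescence read by CCD imager after adding enzyme (10nM final) to wells holding compound, titrated in qHTS. Substrates 10uM each D-luciferin and ATP; buffer 50mM Tris acetate pH 7.5, 10mM Mg acetate, Tween-20, BSA.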
NIH3T3 tox – cytotoxic compounds in NIH 3T3 cells; Potency, µM (series often up to 96.7 µM), usual class: inhibitors; 94,000 tested, 4.3% active; NIH 3T3 viability, CellTiter-Glo ATP luminescence, 48-72 h; AID 1345082; note: nearly all actives have a fitted effect of over 55% in size
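Mouse fibroblast NIH 3T3 cells, 400 per well, received compound via pintool and were incubated for 48 or 72 hr prior to CellTiter-Glo ATP luminescence measurement.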
NPR1 antag – blocks ANP-stimulated signaling of human Npr1 receptor; HEK293 hNpr1 GloSensor cGMP, ANP-stimulated luminescence; 76,000 tested, 1.6% active; AID 1347048; Potency, µM (doses to about 46.3 µM), hits mostly inhibitors; P16066; calls by dose curve; note: nearly all actives have a fitted effect of over 60% in size
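Compound pre-incubated 30 min at room temperature on GloSensor-loaded HEK293 cells stably carrying hNpr1 and the pGS-40F cGMP biosensor. Stimulation uses hNppA at 0.1 nM final; luminescence is taken at baseline and 20 min post-agonist.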
HEK293 tox – HEK 293 cell cytotoxicity. Potency, µM (series often up to 115 µM), actives largely listed as inhibitors. HEK 293 viability, ATP luminescence (CellTiter-Glo), 48-72 h. 94,000 tested, 6.6% active. AID 1345083; note: nearly all actives have a fitted effect of over 60% in size
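250 HEK 293 cells/well; compound by pintool; incubated 48 or 72 hr at 37 degree Celsius; CellTiter-Glo added, 10 min RT, luminescence imaged.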
Numbers stand for hits; 0 = inactive; ? = inconclusive; - = no result shown. This is a sample that favours compounds with a hit; in the whole collection about 11% have one here. Unless noted, calls come from the whole dose curve; as a rule, active = well fitted curve in the direction sought with a large enough effect; inconclusive = small, poorly fitted or top-dose-only effect, or another doubt; inactive = no such curve, though single readings can be large; an effect the other way counts as inactive or inconclusive.

SMILES	FLuc inh	NIH3T3 tox	NPR1 antag	HEK293 tox
COc1cccc(CN2CCCCCNC(=O)CC2c2ccccc2)c1OC (centres undefined)	0	?	0	?
COCCNC(=O)CN1C(=O)C(Oc2ccc(F)cc2)C12CCCCC2 (centres undefined)	-	0	-	0
CC(C)c1ccc(CN2CCC3(CC2)COCCN3C(=O)OCc2ccccc2)cc1	0	35.5µM	?	50.1µM
Cc1cccc(-c2noc(CCC(=O)N3CCC(C)(c4noc(C)n4)CC3)n2)c1	0	?	0	44.7µM
CC(C)Oc1cccc(-c2nc(C(=O)NCc3ccco3)cs2)c1	?	?	0	?
Cc1nn(-c2ccc(C(F)(F)F)cc2)c(C)c1[C@@H]1C=C[C@@H](NC(=O)NC(C)C)C1	14µM	?	?	35µM
COc1ccc(-c2cc(N3CCCC(NC(=O)CCc4ccccc4OC)C3)n[nH]2)cc1 (centres undefined)	0	?	0	39.8µM
Cc1noc2c(NCC3CCOCC3)cc(-c3cccnc3)nc12	0	?	0	0
COc1ccccc1Nc1ncc2c(n1)CN(C(=O)c1cc3ccccc3n1C)CCN2	0	?	0	71µM
COc1cccc(-c2ccc(CN3CCCC(N[S+](=O)([O-])c4ccccc4)C3)cc2)c1 (centres undefined)	-	40µM	-	22µM
Cc1ccccc1-c1cnc2n[nH]c(-c3ccccc3)c2n1	0	50µM	0	89µM
C=CCNC(=O)Nc1nc2c(s1)C[C@]1(C)CC[C@@H]3[C@H](OC(=O)[C@H]3C)[C@H]1[C@@H]2C	16µM	0	0	?
Cc1cc(C(F)(F)F)nn1CCNC(=O)c1csc(-c2cccs2)n1	0	0	0	?
O=C(NCc1ccc(F)cc1)c1cc(-c2ccc(F)cc2)c2nncn2n1	-	0	-	0
Cc1cccc(-c2cccc(CN3CCC(NC(=O)c4ccncc4)CC3)c2)c1	-	31.6µM	-	31.6µM
O=C(N[C@@H]1CN(C(=O)Cc2c[nH]c3ccccc23)C[C@H]1CO)c1ccccc1	-	0	-	0
O=C1N(C2CCN(Cc3ccccn3)CC2)C(c2ccncc2)C12CCCCC2 (centres undefined)	0	0	0	0
CCn1cc(CN(C)C(=O)c2oc3c(C)c(C)ccc3c2C)cn1	0	?	0	?
O=C1CC2(CCN(Cc3ccc(F)cc3)CC2)Oc2ccccc2N1	0	0	0	?
C[S+](=O)([O-])c1ccc(-c2cc3c(cn2)CN(CCc2ccccc2)CCN3)cc1	?	?	0	?
COc1cccc(CN2C(=O)OC3(CCN(C(C)=O)CC3)C2(C)c2cccnc2)c1 (centres undefined)	0	89µM	0	0
CC(C)C(=O)N1CCCC(c2noc(COc3ccccc3F)n2)C1 (centres undefined)	40µM	0	0	?
COc1ccc(C2Cn3cnc(C(=O)N4CCC(C(=O)NCCc5ccccc5)CC4)c3CO2)cc1 (centres undefined)	0	0	0	0
CC(C)CCN1CCOc2cc([S+](=O)([O-])Nc3cccnc3)ccc2C1	0	28.2µM	0	?
Cc1noc2c(NCc3ccccc3)cc(-c3cccnc3)nc12	0	?	0	0
SMILES	FLuc inh	NIH3T3 tox	NPR1 antag	HEK293 tox
CC(=O)N1CCC(N2C[C@H](O)C[C@H]2c2nc(-c3cccc(C)c3)no2)CC1	20µM	?	0	?
O=C(c1ccc[nH]c1=O)N1CCC(n2cc(-c3nc(-c4ccccc4)no3)nn2)CC1	?	0	0	0
CCN1C(=O)C2CC3(CCN(C4CCCCC4)CC3)CN2C1=O (centres undefined)	-	0	-	0
COc1ccc(/C=C/CN2CC(=O)N(c3ccccc3C#N)CC2C)cc1 (centres undefined)	0	?	0	?
COCCc1noc(CC2CCOC3(CCN(S(=O)(=O)c4cccc5cccnc45)CC3)C2)n1 (centres undefined)	-	0	-	?
O=C(NCc1ccc(F)cc1)c1ccc2nnc(-c3cc(C(F)(F)F)cc(C(F)(F)F)c3)n2c1	-	35µM	-	?
COc1ccc(Nc2ccnc(N3CCC(NC(=O)C4CC4)CC3)n2)cc1	-	0	-	?
